# Unmarked numbers belong to inactive results. Records with an inconclusive call do not appear. A call without a number means that no potency is given here. Calls of active or inactive are those of the source. Unless noted, calls come from the whole dose curve; as a rule, active = well fitted curve in the direction sought with a large enough effect; inconclusive = small, poorly fitted or top-dose-only effect, or another doubt; inactive = no such curve, though single readings can be large; an effect the other way counts as inactive or inconclusive.
# Columns and labels:
# [1] = target: Glucocorticoid receptor (Homo sapiens) (UniProt P04150); assay: GR-GFP Redistribution (AID 450;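 active = compounds whose dose series gives a full or clear partial fitted curve of increased nuclear translocation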; note: potency is the fitted concentration of half-maximal effect); details: U2OS GR-GFP nuclear translocation, laser cytometry, 2 h
# Glucocorticoid receptor (Homo sapiens), sequence (P04150 whole entry, looked up, the tested form may be a part): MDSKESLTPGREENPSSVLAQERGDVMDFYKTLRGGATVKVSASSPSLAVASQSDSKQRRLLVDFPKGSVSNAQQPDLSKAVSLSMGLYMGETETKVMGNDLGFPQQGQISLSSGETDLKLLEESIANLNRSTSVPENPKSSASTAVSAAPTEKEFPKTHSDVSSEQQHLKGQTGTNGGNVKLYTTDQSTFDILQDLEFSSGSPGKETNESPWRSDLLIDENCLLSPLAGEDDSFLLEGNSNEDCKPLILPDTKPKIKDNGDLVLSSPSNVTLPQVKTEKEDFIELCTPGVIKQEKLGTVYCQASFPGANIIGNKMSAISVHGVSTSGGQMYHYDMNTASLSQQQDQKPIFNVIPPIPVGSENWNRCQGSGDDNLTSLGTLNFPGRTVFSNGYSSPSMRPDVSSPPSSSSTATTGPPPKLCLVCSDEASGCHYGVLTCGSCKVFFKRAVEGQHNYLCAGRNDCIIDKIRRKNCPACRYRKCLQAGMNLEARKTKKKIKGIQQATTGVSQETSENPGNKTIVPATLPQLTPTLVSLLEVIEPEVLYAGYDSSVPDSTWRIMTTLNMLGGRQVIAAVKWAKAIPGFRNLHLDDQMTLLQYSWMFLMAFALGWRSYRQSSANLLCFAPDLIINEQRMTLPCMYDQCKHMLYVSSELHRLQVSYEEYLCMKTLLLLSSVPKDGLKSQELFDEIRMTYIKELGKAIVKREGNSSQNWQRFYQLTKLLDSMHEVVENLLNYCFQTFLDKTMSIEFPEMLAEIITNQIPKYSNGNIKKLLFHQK
# [2] = target: Glucocorticoid receptor (Homo sapiens) (UniProt P04150); assay: GR-EFC Redistribution (AID 451; calls by dose curve; note: potency is the fitted concentration of half-maximal effect); details: CHO-K1 GR-EFC translocation, beta-gal luminescence, 2 h
# In short: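 Translocation of GR-ED fusion to nuclear EA restores b-gal, read by luminescence after 1 h room-temperature detection. Engineered CHO-K1 biosensor cells, 1,000/well, exposed 2 h at 37 C to titrations up to 46 uM final.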
# [3] = target: 3',5'-cyclic-AMP phosphodiesterase 4B (Homo sapiens) (UniProt Q07343); assay: qHTS Assay for Inhibitors of PDE-IV (AID 607; active = well fitted activation curve with a large enough effect in the main read-out, with a control signal flat, not every such curve was filed as active); details: HEK293 ACTOne CNG channel cells, membrane potential fluorescence; series mostly up to 22.9 µM
# 3',5'-cyclic-AMP phosphodiesterase 4B (Homo sapiens), sequence (Q07343 whole entry, looked up): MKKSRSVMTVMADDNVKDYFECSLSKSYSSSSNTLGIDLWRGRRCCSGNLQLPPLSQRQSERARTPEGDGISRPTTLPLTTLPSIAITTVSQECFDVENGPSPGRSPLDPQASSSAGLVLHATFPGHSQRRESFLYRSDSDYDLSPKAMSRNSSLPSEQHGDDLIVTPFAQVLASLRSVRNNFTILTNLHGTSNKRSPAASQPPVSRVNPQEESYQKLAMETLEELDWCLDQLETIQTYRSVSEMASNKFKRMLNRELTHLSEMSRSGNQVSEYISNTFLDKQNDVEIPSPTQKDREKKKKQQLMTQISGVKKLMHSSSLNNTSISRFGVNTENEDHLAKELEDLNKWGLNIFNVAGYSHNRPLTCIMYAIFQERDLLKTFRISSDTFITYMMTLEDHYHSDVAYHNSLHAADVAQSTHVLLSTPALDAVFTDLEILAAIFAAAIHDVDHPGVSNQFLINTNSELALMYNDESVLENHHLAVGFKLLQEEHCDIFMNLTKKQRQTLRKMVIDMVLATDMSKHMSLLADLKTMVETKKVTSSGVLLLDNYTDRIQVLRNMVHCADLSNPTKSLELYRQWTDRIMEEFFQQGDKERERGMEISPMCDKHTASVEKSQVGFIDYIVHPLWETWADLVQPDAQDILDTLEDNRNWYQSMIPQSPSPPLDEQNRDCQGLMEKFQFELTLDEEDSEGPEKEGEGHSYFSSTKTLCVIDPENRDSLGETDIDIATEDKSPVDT
# In short: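 Live HEK293 cells with a modified cyclic nucleotide-gated (CNG) channel report intracellular cAMP via membrane-potential dye fluorescence (ex 535/em 590 nm). Endogenous PDE-IV was targeted. Compounds were tested at up to 22.9 uM final; RO 20-1724 100 uM served as control.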
# [4] = target: Cytochrome P450 2C19 (Homo sapiens) (UniProt P33261); assay: qHTS Assay for Inhibitors and Substrates of Cytochrome P450 2C19 (AID 899); details: recombinant CYP2C19, luciferin-H EGE luminescence; series mostly up to 57.1 µM; note: potency is the fitted concentration of half-maximal effect; nearly all actives have a fitted effect of over 60% in size
# In short: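 Luminescence readout of luciferin formed from 10uM Luciferin-H EGE (KM level) by 5 nM CYP2C19 in 50mM KPO4. 60 min NADPH-driven reaction at 37C after 10 min compound preincubation; data scaled to 57uM ketoconazole inhibition.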
# [5] = target: Ubiquitin carboxyl-terminal hydrolase 1 (Homo sapiens) (UniProt O94782); assay: Inhibitors of USP1/UAF1: Pilot qHTS (AID 504865); details: purified USP1/UAF1, Ub-rhodamine cleavage fluorescence; series mostly up to 114 µM; note: nearly all actives have a fitted effect of over 35% in size; note: potency is the fitted concentration of half-maximal effect
# Ubiquitin carboxyl-terminal hydrolase 1 (Homo sapiens), sequence (O94782 whole entry, looked up): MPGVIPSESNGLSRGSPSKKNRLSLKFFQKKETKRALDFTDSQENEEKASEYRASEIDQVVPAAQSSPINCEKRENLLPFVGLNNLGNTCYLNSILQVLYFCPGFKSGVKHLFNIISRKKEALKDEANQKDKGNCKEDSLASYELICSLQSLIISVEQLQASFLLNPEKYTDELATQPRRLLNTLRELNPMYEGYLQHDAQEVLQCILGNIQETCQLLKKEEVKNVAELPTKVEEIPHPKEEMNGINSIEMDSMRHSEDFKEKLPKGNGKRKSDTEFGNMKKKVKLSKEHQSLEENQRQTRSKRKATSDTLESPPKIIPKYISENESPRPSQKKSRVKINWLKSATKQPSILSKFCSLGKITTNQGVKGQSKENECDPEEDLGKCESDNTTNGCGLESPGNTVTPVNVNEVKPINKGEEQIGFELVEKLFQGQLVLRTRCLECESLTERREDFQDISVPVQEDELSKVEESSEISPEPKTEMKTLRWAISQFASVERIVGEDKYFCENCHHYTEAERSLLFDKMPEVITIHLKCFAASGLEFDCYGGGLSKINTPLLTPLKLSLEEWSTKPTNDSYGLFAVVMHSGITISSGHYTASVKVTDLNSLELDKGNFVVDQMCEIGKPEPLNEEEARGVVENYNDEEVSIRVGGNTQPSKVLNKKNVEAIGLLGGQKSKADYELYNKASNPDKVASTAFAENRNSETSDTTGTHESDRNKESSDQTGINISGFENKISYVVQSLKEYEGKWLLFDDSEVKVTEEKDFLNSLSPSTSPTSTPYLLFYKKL
# In short: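 Deubiquitinase activity followed as kinetic rhodamine fluorescence release from 150 nM Ub-Rho. 1 nM USP1/UAF1 with compound, after 15 min room-temperature preincubation, in HEPES pH 7.8 buffer containing TCEP, EDTA, BSA and Tween-20.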
# [6] = target: DNA dC->dU-editing enzyme APOBEC-3G (Homo sapiens) (UniProt Q9HC16); assay: qHTS for inhibitors of Vif-A3G interactions: Validation (AID 588379); details: Vif-A3G protein interaction assay; series mostly up to 46.1 µM; note: potency is the fitted concentration of half-maximal effect
# DNA dC->dU-editing enzyme APOBEC-3G (Homo sapiens), sequence (Q9HC16 whole entry, looked up): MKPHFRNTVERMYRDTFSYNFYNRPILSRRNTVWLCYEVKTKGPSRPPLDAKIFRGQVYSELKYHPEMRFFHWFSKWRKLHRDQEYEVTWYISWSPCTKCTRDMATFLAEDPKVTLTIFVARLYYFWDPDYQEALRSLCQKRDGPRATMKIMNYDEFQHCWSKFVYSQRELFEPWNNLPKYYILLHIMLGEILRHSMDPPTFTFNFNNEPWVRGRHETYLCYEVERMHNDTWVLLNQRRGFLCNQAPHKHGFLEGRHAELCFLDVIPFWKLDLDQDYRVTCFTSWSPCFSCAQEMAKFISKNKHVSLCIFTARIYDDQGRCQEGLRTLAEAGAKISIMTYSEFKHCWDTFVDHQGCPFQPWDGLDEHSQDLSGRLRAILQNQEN
# In short: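 HeLa cells stably expressing Vif and A3G-eYFP, 700 cells/well, incubated overnight at 37 deg C, then exposed to compound overnight at 37 deg C. Inhibition of Vif-mediated degradation read as increased yellow fluorescence (Ex 488/Em 500-530) by laser-scanning cytometry.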
# [7] = test system: Zika virus NS2B-NS3 protease; assay: Primary screen GU AMC qHTS for Zika virus inhibitors (AID 1347154); details: Zika NS2B-NS3 unlinked protease, AMC fluorogenic substrate; series mostly up to 54.1 µM; note: nearly all actives have a fitted effect of over 70% in size
# In short: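 Fluorogenic AMC-substrate cleavage by noncovalent NS2B-NS3 protease complex (25 nM, pH 8.0 Tris buffer with Tween 20) followed for 15 minutes at room temperature (~20% conversion). Percent inhibition from ex340/em450 signal change, fitted by 4-parameter Hill equation.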
# [8] = Primary qHTS for small molecule stabilizers of the endoplasmic reticulum resident proteome: Secreted ER Calcium Modulated Protein (SERCaMP) assay (AID 1508630); details: SH-SY5Y GLuc-SERCaMP (Gaussia luciferase released on ER calcium loss) secretion, thapsigargin, luminescence; series mostly up to 38.4 µM
# In short: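 GLuc-SERCaMP-expressing SH-SY5Y cells, pretreated 16 h with compound, are challenged with thapsigargin to empty ER calcium stores; after 4 h, coelenterazine is added directly to the medium and luminescence is imaged.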
# [9] = target: Cytochrome P450 2C9 (Homo sapiens) (UniProt P11712); assay: qHTS Assay for Inhibitors and Substrates of Cytochrome P450 2C9 (AID 883); details: recombinant CYP2C9, luciferin-H luminescence, 60 min; series mostly up to 57.1 µM; note: nearly all actives have a fitted effect of over 60% in size
# Cytochrome P450 2C9 (Homo sapiens), sequence (P11712 whole entry, looked up): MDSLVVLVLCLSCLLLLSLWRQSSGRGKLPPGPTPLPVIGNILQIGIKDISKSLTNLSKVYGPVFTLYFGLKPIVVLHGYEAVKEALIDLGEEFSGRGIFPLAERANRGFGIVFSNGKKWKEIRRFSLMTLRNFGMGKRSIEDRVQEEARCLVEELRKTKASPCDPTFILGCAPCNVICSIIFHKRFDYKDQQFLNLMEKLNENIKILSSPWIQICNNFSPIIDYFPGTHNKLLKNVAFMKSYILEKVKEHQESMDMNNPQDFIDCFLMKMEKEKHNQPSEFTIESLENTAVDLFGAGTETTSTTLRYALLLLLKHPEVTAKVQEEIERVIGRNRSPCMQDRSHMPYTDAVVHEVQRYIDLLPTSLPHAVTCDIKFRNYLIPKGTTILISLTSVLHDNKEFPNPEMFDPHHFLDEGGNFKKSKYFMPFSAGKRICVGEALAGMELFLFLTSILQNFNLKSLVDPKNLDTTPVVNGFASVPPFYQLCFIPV
# In short: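 Luminescent read-out of deoxyluciferin hydroxylation, normalized to 57uM sulphaphenazole (AC100). Reaction: 10nM enzyme, 100uM Luciferin-H (equal to KM), 25mM KPO4, 10 min compound preincubation, then 60 min with NADPH regeneration, both at 37C.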
# [10] = target: Cytochrome P450 3A4 (Homo sapiens) (UniProt P08684); assay: qHTS Assay for Inhibitors and Substrates of Cytochrome P450 3A4 (AID 884); details: recombinant CYP3A4, Luciferin-PPXE luminescence; series mostly up to 57.1 µM; note: potency is the fitted concentration of half-maximal effect; nearly all actives have a fitted effect of over 50% in size
# Cytochrome P450 3A4 (Homo sapiens), sequence (P08684 whole entry, looked up): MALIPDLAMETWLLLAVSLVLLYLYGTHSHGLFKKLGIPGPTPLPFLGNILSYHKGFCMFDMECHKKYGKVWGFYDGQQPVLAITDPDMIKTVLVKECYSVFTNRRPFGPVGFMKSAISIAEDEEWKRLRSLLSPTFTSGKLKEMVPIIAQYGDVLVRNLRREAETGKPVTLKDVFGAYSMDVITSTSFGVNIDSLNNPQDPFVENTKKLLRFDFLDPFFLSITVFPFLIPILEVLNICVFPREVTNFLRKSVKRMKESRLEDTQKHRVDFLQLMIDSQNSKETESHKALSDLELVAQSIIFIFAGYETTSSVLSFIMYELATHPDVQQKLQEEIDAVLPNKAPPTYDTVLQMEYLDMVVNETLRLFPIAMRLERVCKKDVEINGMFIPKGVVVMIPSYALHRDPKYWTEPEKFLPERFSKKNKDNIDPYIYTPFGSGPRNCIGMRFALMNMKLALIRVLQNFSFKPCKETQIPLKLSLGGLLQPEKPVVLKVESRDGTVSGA
# In short: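 20 nM human CYP3A4 with 25 uM Luciferin-PPXE (at KM) in 200 mM KPO4, preincubated 10 min with compound; NADPH regeneration started a 60 min RT reaction. Luciferin detected by luminescence, normalized to 57 uM ketoconazole as full inhibition.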
# [11] = target: Cytochrome P450 3A4 (Homo sapiens) (UniProt P08684); assay: qHTS Assay for Activators of Cytochrome P450 3A4 (AID 885); details: recombinant CYP3A4, Luciferin-PPXE luminescence, 60 min; series mostly up to 57.1 µM; note: nearly all actives have a fitted effect of over 65% in size
# In short: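 Quantitative HTS format: compounds preincubated with 20nM human CYP3A4 and Luciferin-PPXE substrate at KM, reaction started by NADPH regeneration, stopped after 60 min, luciferase luminescence read 20 min later.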
# [12] = target: Mitogen-activated protein kinase 10 (Mus musculus) (UniProt Q61831); assay: JNK3 AlphaScreen Assay (AID 530; active = well fitted curve in either direction with a large enough effect, not every such curve was filed as active;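 note: kinase came from lysate of stimulated human HepG2 cells; signal reports phosphorylation of biotinylated GST-cJun 1-79 at Ser73 with 10 µM ATP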); details: JNK3 lysate, c-Jun phosphorylation; series mostly up to 57.1 µM
# In short: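 Compound titrations were preincubated 15 minutes at room temperature with substrate, antibody and pre-activated JNK3-containing HepG2 lysate. Reactions were started with 10 uM ATP and stopped with EDTA-containing bead buffer for AlphaScreen detection.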
# [13] = target: Guanine nucleotide-binding protein G(i) subunit alpha-1 (Homo sapiens) (UniProt P63096); assay: qHTS Assay for Inhibitors of RGS12 GoLoco Motif Activity (Green Fluorophore) (AID 879); details: Galphai1/FITC-RGS12 GoLoco peptide, fluorescence polarization; series mostly up to 57.1 µM;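 note: negative values mean loss of peptide binding seen as reduced polarization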
# Guanine nucleotide-binding protein G(i) subunit alpha-1 (Homo sapiens), sequence (P63096 whole entry, looked up): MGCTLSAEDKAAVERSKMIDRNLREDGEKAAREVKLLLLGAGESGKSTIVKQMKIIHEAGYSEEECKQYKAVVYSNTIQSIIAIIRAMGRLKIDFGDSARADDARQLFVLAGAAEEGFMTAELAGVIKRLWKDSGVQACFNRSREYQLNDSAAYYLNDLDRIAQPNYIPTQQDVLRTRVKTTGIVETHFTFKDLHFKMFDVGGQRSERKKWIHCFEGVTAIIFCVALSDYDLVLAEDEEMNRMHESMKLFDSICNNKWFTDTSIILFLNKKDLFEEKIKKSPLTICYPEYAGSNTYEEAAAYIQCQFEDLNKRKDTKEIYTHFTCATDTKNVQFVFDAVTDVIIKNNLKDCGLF
# In short: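 Fluorescence polarization assay: 50 nM Gαi1 with 10 nM FITC-labeled RGS12 GoLoco peptide in 10 mM Tris pH 7.5, 150 mM NaCl, 0.1 mM GDP, 0.05% NP40, 10 min at room temperature with compound.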
# [14] = target: Muscarinic acetylcholine receptor M1 (Rattus norvegicus) (UniProt P08482); assay: qHTS Assay for Antagonists of Acetylcholine Muscarinic M1 Receptor: Kinetic Measurement of Intracellular Calcium Response (AID 943); details: M1-expressing cells, kinetic intracellular calcium fluorescence; series mostly up to 35.3 µM; note: potency is the fitted concentration of half-maximal effect; nearly all actives have a fitted effect of over 75% in size
# Muscarinic acetylcholine receptor M1 (Rattus norvegicus), sequence (P08482 whole entry, looked up): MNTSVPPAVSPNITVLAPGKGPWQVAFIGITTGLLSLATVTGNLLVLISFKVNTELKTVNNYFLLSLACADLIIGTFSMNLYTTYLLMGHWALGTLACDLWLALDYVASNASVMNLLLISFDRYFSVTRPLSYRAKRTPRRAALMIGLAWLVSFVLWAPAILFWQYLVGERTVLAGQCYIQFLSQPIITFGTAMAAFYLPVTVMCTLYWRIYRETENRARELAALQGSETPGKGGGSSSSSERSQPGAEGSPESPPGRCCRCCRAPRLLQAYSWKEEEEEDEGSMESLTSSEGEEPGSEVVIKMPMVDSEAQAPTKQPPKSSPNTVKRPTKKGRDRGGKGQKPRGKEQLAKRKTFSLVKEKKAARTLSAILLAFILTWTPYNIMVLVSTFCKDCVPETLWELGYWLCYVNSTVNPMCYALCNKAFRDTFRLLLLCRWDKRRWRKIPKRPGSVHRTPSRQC
# In short: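 Rat M1-CHO cells, 2000/well, overnight → Fluo-4 no-wash dye with probenecid, 1 h 37C → compound 10 min, room temp → basal read 6 s → carbachol EC80 (100 nM) → 4 min kinetic read; peak/basal.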
# [15] = target: Pyruvate kinase (Leishmania mexicana) (UniProt Q27686); assay: qHTS Validation Assay for Inhibitors of Leishmania Mexicana Pyruvate Kinase (AID 945); details: purified L. mexicana pyruvate kinase, enzyme activity, E451W mutant enzyme; series mostly up to 57.5 µM
# Pyruvate kinase (Leishmania mexicana), sequence (Q27686 2-499 E452W): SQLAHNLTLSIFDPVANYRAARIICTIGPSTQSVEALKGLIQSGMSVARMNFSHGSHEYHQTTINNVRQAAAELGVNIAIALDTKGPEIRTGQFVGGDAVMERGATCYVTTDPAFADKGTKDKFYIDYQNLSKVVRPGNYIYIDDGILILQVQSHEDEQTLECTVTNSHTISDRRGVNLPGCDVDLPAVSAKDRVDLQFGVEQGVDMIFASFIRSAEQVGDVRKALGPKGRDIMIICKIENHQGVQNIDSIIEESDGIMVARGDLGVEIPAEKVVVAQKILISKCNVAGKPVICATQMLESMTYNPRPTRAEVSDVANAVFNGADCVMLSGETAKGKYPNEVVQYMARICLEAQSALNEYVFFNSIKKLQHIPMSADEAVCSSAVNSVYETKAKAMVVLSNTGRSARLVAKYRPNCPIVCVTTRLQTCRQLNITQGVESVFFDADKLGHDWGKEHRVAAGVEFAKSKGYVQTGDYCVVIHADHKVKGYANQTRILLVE
# In short: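 Purified LmPYK (E451W mutant, 0.2 nM) was incubated 1 h at room temperature with 0.5 mM PEP and 0.1 mM ADP in 50 mM imidazole pH 7.2, 50 mM KCl, 7 mM MgCl2; ATP formed was read by PKLight luminescence, normalized to DMSO wells.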
# [16] = target: Pyruvate kinase PKM (Homo sapiens) (UniProt P14618); assay: qHTS Assay for Activators of Human Muscle Pyruvate Kinase (AID 954; active = well fitted curve in the direction sought with a large enough effect, not every such curve was filed as active); details: purified human muscle pyruvate kinase, luciferase-coupled luminescence, 1 h; series mostly up to 57.5 µM
# In short: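 Enzyme was run at intermediate activity so both inhibitors and activators could be detected. ATP formed from ADP and PEP by 0.1 nM human PKM2 during a 1 h room-temperature incubation was quantified by coupled luciferase luminescence.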
# [17] = target: Alpha-galactosidase A (Homo sapiens) (UniProt P06280); assay: Counterscreen for Glucocerebrosidase Inhibitors: qHTS Assay for Human alpha-Galactosidase at pH 4.5 (AID 992); details: purified enzyme, fluorogenic substrate; series mostly up to 76.9 µM
# In short: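 Read-out is 4-methylumbelliferone fluorescence (365 nm excitation, 440 nm emission) after a pH 10 NaOH/glycine stop. Reactions held 2 nM enzyme and 80 uM substrate at pH 4.5 for 20 min at room temperature.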
# [18] = target: alpha-glucosidase (Oryza sativa, rice) (UniProt Q653V4); assay: Counterscreen for Glucocerebrosidase Inhibitors: qHTS Assay for Rice alpha-Glucosidase at pH 5.0 (AID 997); details: rice alpha-glucosidase enzyme activity; series mostly up to 76.9 µM
# In short: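 Rice alpha-glucosidase (4 nM final) with 400 uM 4-methylumbelliferyl-alpha-D-glucopyranoside in citrate buffer pH 5.0, 20 min at room temperature, stopped at pH 10; fluorescence 365/440 nm, compounds 0.7 nM–77 uM, AC50 from Hill fits.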
structure (smiles),measurement,setting,value
CCCCCCCCCCCCC(=O)N1CCCC[C@H]1CNC(=O)[C@@H](N)CCCCN,Potency,[1],> 46 µM
same,Potency,[2],> 46 µM
same,Potency,[3],inactive
same,Potency,[4],7.94 µM (active)
same,Potency,[5],50.1 µM (active)
same,Potency,[6],inactive
same,Potency,[7],inactive
same,Potency,[8],inactive
CCS(=O)(=O)N1CCC[C@H]2CN3CCc4cc(OC)ccc4[C@@H]3C[C@@H]21,Potency,[1],> 46 µM
same,Potency,[2],> 46 µM
same,Potency,[9],inactive
same,Potency,[10],5.01 µM (active)
same,Potency,[11],inactive
same,Potency,[5],inactive
same,Potency,[6],inactive
same,Potency,[7],inactive
same,Potency,[8],inactive
O=C(O)CC/C=C\C[C@@H]1CO[C@H](c2ccccc2Cl)O[C@@H]1c1ccccc1O,Potency,[1],> 46 µM
same,Potency,[2],> 46 µM
same,Potency,[12],inactive
same,Potency,[11],inactive
same,Potency,[5],inactive
same,Potency,[6],inactive
same,Potency,[7],inactive
same,Potency,[8],inactive
O=[N+]([O-])c1ccc2cn[nH]c2c1,Potency,[2],> 46 µM
same,Potency,[11],inactive
same,Potency,[5],inactive
same,Potency,[6],inactive
same,Potency,[7],inactive
same,Potency,[8],inactive
CC(=O)[C@H](CC(C)C)NC(=O)[C@@H](CC(C)C)NC(=O)[C@H](CC(C)C)NC(=O)OCc1ccccc1,Potency,[1],> 46 µM
same,Potency,[2],> 46 µM
same,Potency,[3],inactive
same,Potency,[6],0.335 µM (active)
same,Potency,[7],inactive
same,Potency,[8],inactive
NS(=O)(=O)c1cccc2c1c([N+](=O)[O-])cc1[nH]c(=O)c(=O)[nH]c12,Potency,[1],> 46 µM
same,Potency,[2],> 46 µM
same,Potency,[12],inactive
same,Potency,[6],inactive
same,Potency,[7],inactive
same,Potency,[8],inactive
COc1ccc(NC(=O)c2ccc(-c3ccc(-c4noc(C)n4)cc3C)cc2)cc1OCCN(C)C,Potency,[1],> 46 µM
same,Potency,[2],> 46 µM
same,Potency,[11],inactive
same,Potency,[6],inactive
same,Potency,[7],inactive
same,Potency,[8],inactive
C[N+]1(C)CCc2cc3c(cc2[C@@H]1[C@@H]1C(=O)Oc2c1ccc1c2OCO1)OCO3,Potency,[1],> 46 µM
same,Potency,[2],> 46 µM
same,Potency,[12],inactive
same,Potency,[3],inactive
same,Potency,[11],inactive
same,Potency,[6],inactive
same,Potency,[7],inactive
same,Potency,[8],inactive
O=c1nc2ccccc2c2n1C[C@H](CN1CCN(c3ccccc3)CC1)N2,Potency,[1],> 46 µM
same,Potency,[2],> 46 µM
same,Potency,[12],inactive
same,Potency,[3],inactive
same,Potency,[5],inactive
same,Potency,[6],inactive
same,Potency,[7],inactive
same,Potency,[8],inactive
COCCNC(=O)COc1ccc(OCCNC[C@@H](O)COc2ccccc2)cc1,Potency,[1],> 46 µM
same,Potency,[2],> 46 µM
same,Potency,[12],inactive
same,Potency,[3],inactive
same,Potency,[11],inactive
same,Potency,[5],inactive
same,Potency,[6],inactive
same,Potency,[7],inactive
same,Potency,[8],inactive
CCCCCCCCCCCCCCCC(=O)O[C@H](CC(=O)O)C[N+](C)(C)C,Potency,[1],> 46 µM
same,Potency,[2],> 46 µM
same,Potency,[3],inactive
same,outcome,[13],inactive
same,Potency,[14],5.62 µM (active)
same,Potency,[15],inactive
same,outcome,[16],inactive
same,outcome,[17],inactive
same,outcome,[18],inactive
same,Potency,[6],inactive
same,Potency,[7],inactive
same,Potency,[8],inactive

# Source: PubChem BioAssay (NCATS)
